# Screening data as filed in PubChem.
# ALOX15B inhib – 15-hLO-2 (ALOX15B) enzyme inhibition; Potency, µM (top dose mostly 57.1 µM), without a hit: top-dose activity change, negative = inhibition, hits mostly inhibitors; O15296; purified 15hLO-2, xylenol orange hydroperoxide absorbance; actives 0.56% (n = 110,000); note: % is set by controls: 0 for no effect and ±100 for the full control effect; nearly all actives have a fitted effect of over 60% in size
#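 Enzyme 50 nM, AA 45 uM, 25 mM Hepes pH 7.5 + 0.01% Triton X-100; cpd preinc 15 min RT, rxn 90 min RT; stop/detect with 200 uM XO + 300 uM Fe(II) in 50 mM H2SO4, 30 min; A573/A405.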
# ALOX15 inhib – blocks human 15-lipoxygenase activity; P16050; purified 15hLO-1, xylenol orange hydroperoxide absorbance; Potency, µM (series often up to 57.1 µM), inactives show at the top dose activity change, negative = inhibition, hits mostly inhibitors; actives 1.4% (n = 74,000); note: % is set by controls: 0 for no effect and ±100 for the full control effect; nearly all actives have a fitted effect of over 55% in size
# Target sequence (P16050 whole entry, looked up): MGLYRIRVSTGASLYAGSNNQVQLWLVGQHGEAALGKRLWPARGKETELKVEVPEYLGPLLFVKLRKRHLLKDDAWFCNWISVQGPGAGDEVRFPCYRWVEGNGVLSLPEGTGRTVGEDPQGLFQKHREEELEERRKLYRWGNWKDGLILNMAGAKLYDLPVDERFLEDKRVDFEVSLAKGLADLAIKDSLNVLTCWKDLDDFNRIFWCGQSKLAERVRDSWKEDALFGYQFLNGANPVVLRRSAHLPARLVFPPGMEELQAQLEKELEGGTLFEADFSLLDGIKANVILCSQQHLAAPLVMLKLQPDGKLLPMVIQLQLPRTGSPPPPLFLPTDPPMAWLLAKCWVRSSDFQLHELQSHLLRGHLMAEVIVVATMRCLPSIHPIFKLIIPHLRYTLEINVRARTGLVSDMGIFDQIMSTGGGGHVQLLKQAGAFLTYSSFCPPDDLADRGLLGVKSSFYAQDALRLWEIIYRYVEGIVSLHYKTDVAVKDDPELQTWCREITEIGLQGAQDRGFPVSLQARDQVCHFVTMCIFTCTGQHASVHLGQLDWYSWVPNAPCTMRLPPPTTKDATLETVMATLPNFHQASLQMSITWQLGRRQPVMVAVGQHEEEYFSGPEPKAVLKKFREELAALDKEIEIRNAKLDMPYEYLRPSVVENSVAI
#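 Purified human 15hLO-1 (40 nM) in 25 mM Hepes pH 7.5, 0.01% Triton X-100, preincubated 15 min RT with compound, then 50 uM arachidonic acid for 6 min. Hydroperoxide read by ferrous/xylenol orange, 30 min; 573/405 nm absorbance ratio gave progress.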
# CRE Fsk mod – CRE-bla signaling modulation under forskolin stimulation; AID 662; actives 2.5% (n = 71,000); Potency, µM (highest dose often 38.2 µM), without a hit: at the highest dose activity change, negative = inhibition, usual class: activators; CHO CRE-bla reporter (cAMP response element driving beta-lactamase), forskolin EC10, beta-lactamase ratio; active = well fitted activation curve with a large enough effect in the signal ratio, with a control signal flat, not every such curve was filed as active; inconclusive = small, poorly fitted or top-dose-only effect, or effect the other way, or a change in a side signal; the % refers to the signal ratio; note: % of control where 0% means no effect
#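 CHO CRE-bla cells, overnight plating in Opti-MEM with 0.5% dialyzed FBS; cpd titration + EC10 NKH 477, 3 h 37 °C; CCF4 2 h RT; ex 405/em 460 vs 530 ratio → %Activity, AC50.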
# ERK AVP inh – vasopressin-driven ERK pathway inhibition; HEK293-V1b, vasopressin-stimulated pERK AlphaScreen; Potency, µM (series often up to 57.5 µM), inactives show at the top dose activity, negative = inhibition, most hits filed as inhibitors; actives 0.99% (n = 72,000); note: % is set by controls: 0 for no effect and ±100 for the full control effect; nearly all actives have a fitted effect of over 55% in size
#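 Phosphorylated ERK1/2 detected via AlphaScreen bead proximity in lysates of V1b-expressing HEK293 cells given 25 nM vasopressin for 5 min after 30 min compound exposure (37 °C). AC50 from Hill equation; basal DMSO 0%, vasopressin 100%.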
# * = called active by the depositor; ? = inconclusive; · = no result shown; [ ] = remark or other dose. Most compounds without a hit are left out; they make up all but 3.2% or so of the library. Unless noted, calls come from the whole dose curve; as a rule, active = well fitted inhibition curve with a large enough effect; inconclusive = small, poorly fitted or top-dose-only effect; inactive = no such curve, though single readings can be large or run the other way. Potency is the fitted concentration of half-maximal effect.
SMILES,ALOX15B inhib,ALOX15 inhib,CRE Fsk mod,ERK AVP inh
CN(Cc1ccco1)c1cc(-c2ccoc2)ncn1,16%,?,?,13%
CCOC(=O)CCN1C(=O)[C@H]2[C@H]3[C@H](O)[C@H](O)C/C(=N/NC(=O)OCC)[C@@H]3CC[C@@H]2C1=O,·,-2%[11.4 µM],·,0%[11.5 µM]
CCOCCCn1c(=N)c(C(N)=S)cc2c(=O)n3cccc(C)c3nc21,?,?,13µM*,?
Cc1ccc(C(=O)c2c(C)oc3c2C(=O)C(=O)c2ccccc2-3)cc1,25µM*,·,·,·
CCN(CC)S(=O)(=O)c1ccc2c(c1)nc(SCc1nc3ccsc3c(=O)[nH]1)n2CC,5%,-15%,5µM*,?
O=C(Nc1ccccc1)N1CCCC2(CCN(C(=O)c3csnn3)CC2)C1,3%,3%,-3%,7%
O=C(Nc1ccccc1)c1ccc2nc(-c3ccco3)c(-c3ccco3)nc2c1,?,6.3µM*,?,?
Cc1noc(C)c1C(=O)N1CCC2(CC1)CCN(c1ccncc1)CC2,7%,3%,-1%,-10%
Cc1ccc(/C=C/C2=Cc3c(sc(NC(=O)CSc4n[nH]c(N)n4)c3C#N)C(C)(C)C2)o1,?,13µM*,?,-9%
O=C1CCCC2=C1C(c1ccc(Br)cc1)c1c([nH]c(=S)[nH]c1=O)N2 (configuration not stated),32µM*,25µM*,8%,-10%
O=c1[nH]c2cc3c(cc2cc1CN(Cc1ccccc1)Cc1nnnn1Cc1ccco1)OCCO3,-4%,32µM*,-23%,22%
O=C(Nc1cccc(F)c1)N1CC=C(n2c(=O)[nH]c3ccccc32)CC1,·,-28%,-15%,20µM*
O=c1c(-c2cc(F)cc(F)c2)nc2cnc(N3CCNCC3)nc2n1C1CC1,26%,2%,?,-9%
CCOC(=O)NCCc1c(C)nc2c(c(C)nn2C(C)(C)C)c1C,13%,-15%,5µM*,-19%
O=c1c(CCc2ccccc2)nc2cnc(N3CCOCC3)nc2n1Cc1ccc(F)cc1,-1%,-4%,?,-15%
COc1cc2c(cc1OC)-c1cc(OCCN3CCOCC3)nc(=O)n1CC2,0%,-1%,7.9µM*,?
CC(C)C1COc2cc3oc(=O)ccc3cc2O1 (configuration not stated),-1%,0%,·,-12%
O=C(O)C(NS(=O)(=O)c1cccc2cccnc12)c1ccccc1 (configuration not stated),·,-9%,-12%,·
CCCCNC(=O)COC(=O)c1cc2c(C)nn(-c3ccccc3)c2s1,-3%,-5%,5µM*,-11%
CCC(=O)NCc1cc(-c2nn(C)c(=O)c3ccccc23)ccc1C,-6%,·,·,·
CCOC(=O)CCN1C(=O)[C@H]2[C@H]3[C@H](O)[C@H](O)C/C(=N/NC(=O)OCC)[C@H]3CC[C@@H]2C1=O,·,3%[11.4 µM],·,6%[11.5 µM]
Cc1cc(C(=O)OCn2nnc3ccccc3c2=O)c(C)n1-c1ccccc1,-3%,-21%,4µM*,?
COc1ccc2c(C=Nc3c(C)n(C)n(-c4ccccc4)c3=O)c(O)n(Cc3ccco3)c(=O)c2c1,-16%,-2%,3.2µM*,-20%
CN1CCc2c(sc3c2C(=O)NC(c2ccco2)N3)C1 (configuration not stated),29%,?,13µM*,?
C[C@@H](C(=O)Nc1ccc2ccccc2c1)[C@@H]1C[C@@]1(C)[C@@H](NC(=O)c1ccncc1Cl)c1ccccc1,18%,·,-15%,0%
SMILES,ALOX15B inhib,ALOX15 inhib,CRE Fsk mod,ERK AVP inh
CN(C)/N=N\c1nc[nH]c1C(N)=O,5%[25.6 µM],4%[25.6 µM],-1%[17.1 µM],-3%[25.7 µM]
Clc1ccccc1OCc1nc(-c2ccc(Br)o2)no1,-16%,·,·,·
CC[C@]1(O)C[C@H]2CN(CCc3c([nH]c4ccccc34)[C@](C(=O)OC)(c3cc4c(cc3OC)N(C=O)[C@H]3[C@@](O)(C(=O)OC)[C@H](OC(C)=O)[C@@]5(CC)C=CCN6CC[C@]43[C@H]65)C2)C1,51%,?,1.3µM*,16%
Cc1cc(C)c(S(=O)(=O)Nc2ccccc2C(=O)O)cc1C,·,6%,·,·
COc1ccc(COC(=O)N/N=C2/C[C@@H](O)[C@@H](O)[C@@H]3[C@@H]4C(=O)N(Cc5ccccc5)C(=O)[C@H]4CC[C@H]23)cc1,·,2%[11.4 µM],·,-3%[11.5 µM]
O=c1c(-c2ccccc2)nc2cnc(N3CCOCC3)nc2n1Cc1ccc(F)cc1,4%,-27%,?,10%
O=S(=O)(Nc1ccc2c(c1)OCO2)c1ccccc1,-17%,·,·,·
CCc1ccccc1N1CSC2=C(C#N)C(c3ccccc3F)CC(=O)N2C1 (configuration not stated),10µM*,3.2µM*,-14%,-22%
Cn1c(=O)c2c(nc(NC3CCCCC3)n2Cc2ccccc2)n(C)c1=O,·,-4%,10µM*,·
NC1CONC1=O (configuration not stated),7%,8%,·,8%
COc1cc(NC(=O)c2cc3c(=O)n(C)c4ccccc4c3n2C)cc(OC)c1OC,-4%,-12%,17%,-12%
CC(C)CN1CCC2(CC1)CCN(C(=O)c1cccc(F)c1)CC2,1%,3%,-2%,-19%
COC(=O)CCCC(=O)O,11%[11.4 µM],28%[11.4 µM],0%[7.6 µM],-13%[11.5 µM]
Cn1c(=O)c2c(nc(Br)n2CCCc2ccccc2)n(C)c1=O,6%,-3%,?,-22%
CCOC(=O)N/N=C1/C[C@@H](O)[C@@H](O)[C@@H]2[C@@H]3C(=O)N(Cc4ccc5c(c4)OCO5)C(=O)[C@H]3CC[C@H]12,·,2%[11.4 µM],·,0%[11.5 µM]
COc1cccc(Cn2c(N)c(C#N)c3nc4ccccc4nc32)c1OC,?,-19%,5µM*,?
COc1cc(C(=O)N2CCN(c3cccc(C)c3C)CC2)cc(OC)c1OC,·,-2%,10µM*,·
COc1ccccc1C(=O)Nc1cccc(-c2cn3ccsc3n2)c1,15%,-7%,3.2µM*,-21%
CCNc1ncc2nc(-c3cccc(C#N)c3)c(=O)n(Cc3cccc(OC)c3)c2n1,-2%,8%,0.32µM*,-10%
CCCCCCc1ccc(-c2ccc(C#N)cc2)cc1,-6%,-8%,13%,30%
Cn1c(C(=O)NC2CCCCC2)cc2c(=O)n(C)c3ccccc3c21,-6%,5%,?,-7%
O=c1c2ccccc2nc(-c2ccccc2)n1CCN1CCOCC1,-3%,1%,8%,0%
COc1ccc(C2CC(=O)N3CN(c4ccccc4F)CSC3=C2C#N)cc1OC (configuration not stated),?,0.32µM*,?,?
Cn1cc(-c2nc3cncnc3n(Cc3ccccc3Cl)c2=O)c2ccccc21,1%,5%,?,6%
O=C(Nc1ccc2[nH]c3c(c2c1)CCCC3)c1ccco1,-19%,16µM*,-6%,-22%
SMILES,ALOX15B inhib,ALOX15 inhib,CRE Fsk mod,ERK AVP inh
COCCNc1nc(-c2ccoc2)nc2ccccc12,3%,-28%,?,-17%
CC(C)c1ccc(O)c(N)c1,5µM*,·,·,·
O=C(Cn1cc2c(n1)CCCCC2)Nc1ccc(F)cc1F,4%,-1%,0%,-25%
CC(=O)CSc1ncnc2c1oc1ccccc12,-7%,6%,4µM*,-16%
COc1ncc2nc(C)c(=O)n(C)c2n1,3%,8%,12%,-20%
N#C/C(=C1/CCCCCN1)c1nc2ccccc2[nH]1,2%,-7%,8%,16%
